Measurements from ChEMBL document CHEMBL3988442, “University of Dundee, Small-Polar-MMV Screening Library” (2021).
The whole screen tested about 48,000 compounds, of which about 13,000 (27%) showed an effect of 50% or more. The list shows a part of the results.

These molecules were tested on Wolbachia pipientis (assay: Anti-Wolbachia Cell-Based Screen). Details: 5 µM.
Type: functional
Parameters: scale not given: in the data most compounds retested in dose-response had high values

Row | Compound | Percent Effect [%]
1 | Cc1nc(CNC(=O)Cn2nc(-c3ccc(F)cc3)oc2=O)cs1 | -1.04
2 | CCc1n[nH]c(C2CN(CC(=O)NCCc3ccsc3)CCO2)n1 (configuration not stated) | -8.362
3 | Cc1nc(C)n(C2CCCN(C(=O)c3cccnc3NC(C)C)C2)n1 (configuration not stated) | -8.043
4 | N#Cc1ccc(CNCC2CCN(CCO)CC2)cc1 | -8.382
5 | Cc1cccnc1CN(C)C(C(=O)O)c1ccc(-c2ccn[nH]2)cc1 (configuration not stated) | -12.44
6 | CCCc1nnc(NCCc2noc(C3CC3)n2)o1 | 133.3
7 | O=C(c1ccoc1)N1CCO[C@]2(CCC[C@@H]2COCc2ccncc2)C1 | -6.569
8 | COc1cc(C(=O)N2CCO[C@H]3[C@H](OCC4CC4)CC[C@@H]32)ccc1F | 35.93
9 | Cc1nc(C(C)(C)NC(=O)Nc2ccncc2)no1 | -5.529
10 | CN(C)C(=O)N1CCC2(CCCN(c3ncccn3)C2)C1.O=C(O)C(F)(F)F (configuration not stated) | 113.7
11 | Cc1ccn(CC(=O)Nc2cc(-c3ccncc3)[nH]n2)n1 | -0.1185
12 | COc1nn(C)cc1C(=O)N1CCC(c2nnc(C3CC3)o2)CC1 | 8.567
13 | Cc1ccc(CN2CCN(Cc3ccc4nonc4c3)CC2=O)cc1 | -11.42
14 | O=C(c1ccco1)N(c1ccc(F)cn1)C1CCOCC1 | 7.992
15 | COc1cccc(CN2CCCC2Cn2nc(C)nc2C)c1 (configuration not stated) | 137
16 | O=C1OCCC1N1CCN(c2ccccn2)CC1 (configuration not stated) | 0.5958
17 | Cc1nc(C)c(C(=O)N2CCc3nnc(C4CCCCN4C)n3CC2)s1 (configuration not stated) | 78.92
18 | COCCn1ccnc1C1CCN(Cc2ccccc2C#N)CC1 | -0.03291
19 | COCCNC(=O)Cn1c(-c2ccc(F)cc2)nc(C)c(CCO)c1=O | 103.8
20 | O=C(NC1(c2nc(C3CC3)no2)CCCCC1)c1ccncc1 | -8.803
21 | Cc1nn(CC(C)C)c(N(C)C)c1CNCc1ccnn1C | 113.6
22 | CCn1cnnc1C1CCN(C(=O)c2ccccc2OC)CC1 | -6.439
23 | c1csc(CN2CCC3(CC2)COCCN3CC2CC2)n1 | -11.56
24 | CC(=O)N(Cc1ncc(C)o1)C1CCN(Cc2csc(C)n2)C1 (configuration not stated) | 123.5
25 | COC(=O)NCC(=O)N(C)Cc1csc(-c2cccs2)n1 | -9.296
26 | Cn1nccc1C1CCN(CC(O)c2cccc(F)c2)CC1 (configuration not stated) | -0.7122

Row | Compound | Percent Effect [%]
27 | CC(CNC(=O)c1cccc(-n2cccn2)c1)Cn1ccnc1 (configuration not stated) | -7.057
28 | CNC(=O)[C@@H]1C[C@@H](N)CN1c1nc(N2CCCC2)nc(C)c1C | 2.441
29 | CC1CCC(O)(Cn2ncnc2-c2cccc(C#N)c2)CC1 (configuration not stated) | -11.33
30 | Cc1nc(C)c(CN2CCOC[C@H](Oc3cnccn3)C2)s1 | -6.668
31 | COc1c(C2CCCN2Cc2nnc(C3CC3)n2C)c(C)nn1C (configuration not stated) | 1.396
32 | CC(C)Nc1ncc(-c2csc(NC(=O)C[C@H]3COCCN3)n2)cn1 | 64.22
33 | O=C(CSc1nc2c(cnn2CCO)c(=O)[nH]1)N1CCCCCC1 | -26.62
34 | CCN(C)C1CCCc2nc(C)sc21 (configuration not stated) | -11.76
35 | Clc1ccccc1CCn1ccnc1-c1cn(C2CCNCC2)nn1 | 101.1
36 | CN1CCCN(S(=O)(=O)c2cn(C)cn2)c2cc(F)ccc21 | -12.29
37 | CO[C@@H]1CCN(S(=O)(=O)c2cn(C)cn2)[C@H]1Cc1cnn(C)c1.O=C(O)C(F)(F)F | 2.669
38 | COCc1noc(C2(c3cccc(Cl)c3)CCOCC2)n1 | -3.313
39 | CCN(CC)CCSc1ncnc2[nH]ncc12 | -13.76
40 | Cc1ccccc1C(=O)N1CCOC(c2ncc(CN(C)C)[nH]2)C1 (configuration not stated) | 53.49
41 | c1cnnc(NCC2CN(CC3CCOCC3)CCO2)c1 (configuration not stated) | 103
42 | O=C(NS(=O)(=O)Cc1ccc(F)cc1)C1CCOc2ccccc21 (configuration not stated) | -4.826
43 | CCOc1cc(C)nc(N2CCN(Cc3nccn3CC)CC2)n1 | -15.08
44 | Cc1ccc(O)c(C(=O)N2CCCC(NC(=O)C(C)C)C2)c1 (configuration not stated) | 85.08
45 | Cc1cc(C)nc(N2CCC(c3cncc(-n4ccnc4)n3)CC2)n1 | 132.5
46 | COc1ccccc1CC(=O)N1CCC(NCc2c[nH]nc2C)CC1 | 3.473
47 | COCc1nc2cc(NCc3ncc[nH]3)ccc2o1 | 3.493
48 | CN1CCC(NC(=O)Nc2ccc(Br)c(F)c2)C1=O (configuration not stated) | 3.385
49 | Cc1nccn1C1CCCN(C(=O)c2cccc(Cn3ccnc3)c2)C1 (configuration not stated) | 99.35
50 | O=C(CS(=O)(=O)c1ncccc1Cl)NC1CCCc2ccccc21 (configuration not stated) | 0.01745
51 | CNC(=O)N1CCN(C(=O)C(C)C)CC2(CC(=O)N(C)C2)C1 (configuration not stated) | -13.05
52 | Cc1ccc(Nc2nccc(C3CN(CC(N)=O)C3)n2)nc1 | -11.37

Row | Compound | Percent Effect [%]
53 | Cc1cc(C(=O)N2C[C@@H](C(=O)O)[C@H](c3ccccc3C)C2)c(C)o1 | -7.74
54 | O=C(NC1CCN(c2ccccc2OC(F)F)C1)c1cccnc1 (configuration not stated) | -18.54
55 | CCC(C(=O)N(C)C)N1CCC(c2nccn2Cc2cscn2)CC1 (configuration not stated) | -0.1258
56 | CC(C(=O)NCc1ccc(N2CCNC(=O)C2)cc1)c1cccs1 (configuration not stated) | 88.68
57 | CCc1cnc(N2CCN(Cc3ccon3)CC2)s1 | -1.549
58 | c1cc(-c2noc([C@@H]3CCCN3C3CCC3)n2)cc(N2CCCC2)n1 | -5.247
59 | Cc1ccc(F)c2c1CCCN2Cc1cc(=O)n(C)c(=O)n1C | 107.3
60 | CC(C)c1cc(CN2CCC(CC(=O)O)CC2)no1 | 25.42
61 | CN1CCCC1(CCCc1cccnc1)C(=O)NCc1nccn1C (configuration not stated) | 97.51
62 | Cc1noc(C)c1CC(=O)NCCc1cccs1 | 21.95
63 | O=C(O)C(F)(F)F.O=C(c1cccc(O)c1)N1CCC2(CCN2c2ncccn2)C1 (configuration not stated) | 103.8
64 | O[C@@H]1CN(Cc2cc(Cl)cc3cccnc23)C[C@@H]1O | 10.63
65 | COCc1nc(C(=O)NS(=O)(=O)c2ccc(OC)c(C)c2)cs1 | -15.7
66 | CC(Oc1cccc(F)c1)C(=O)N(CC(N)=O)C1CCCC1 (configuration not stated) | -28.68
67 | CC1c2ncc(Cn3cccn3)n2CCN1S(=O)(=O)C1CC1 (configuration not stated) | 92.87
68 | COC(C)(C)c1noc(C2(C#N)CCCC2)n1 | -17.37
69 | O=C(O)c1cc(-c2cccs2)nc2c(Cl)cnn12 | 80.97
70 | Cc1ccc(C(=O)NCCCNS(C)(=O)=O)c(=O)[nH]1 | 10.14
71 | CC(NC(N)=O)C(=O)N(C)Cc1cccc(C(F)(F)F)c1 (configuration not stated) | -8.418
72 | Cc1sc(-c2ccco2)nc1C(=O)N(CC(N)=O)C1CCCC1 | -7.156
73 | CCS(=O)(=O)N1CCc2onc(COc3ccccn3)c2C1.O=C(O)C(F)(F)F | -3.121
74 | CCc1nnc2n1CC(CNCc1ccncc1)CC2 (configuration not stated) | -8.895
75 | CC(O)CN1CCN(C(=O)c2ccc(N(C)C)nn2)CC1 (configuration not stated) | 2.216
76 | OCCNc1cc(N2CCN(Cc3ccccc3)C(CCO)C2)ncn1 (configuration not stated) | 0.1628
77 | CC(=O)N(C)Cc1nn(C)c2c1CN(Cc1ccsc1)C2.O=C(O)C(F)(F)F.O=C(O)C(F)(F)F | -3.994
78 | O=C(NCc1cccnc1-n1cncn1)c1cc(Cl)ccn1 | 106.2

Row | Compound | Percent Effect [%]
79 | Cc1nc(CN2CCCC(CCc3ccc(F)cc3F)C2)c[nH]1 (configuration not stated) | 10.82
80 | Cc1cccc(C(=O)N2CCCN(Cc3cscn3)CC2)c1 | 101.4
81 | COc1ccc(OC)c(CN(C(=O)c2ccc(C)[nH]c2=O)C2CC2)c1 | -3.072
82 | Cc1nccc(C2CN(C(=O)c3cncnc3)C2)n1 | 123.7
83 | Cc1nnc(SCCCNC(=O)Nc2ccc3c(c2)OCO3)s1 | 7.014
84 | O=C(Cn1ccc2ccccc21)N1CCC(Oc2cnccn2)CC1 | 0.2299
85 | Cc1nn(CC(=O)Nc2ccc(F)cc2)c(N)c1C#N | -10.06
86 | COc1c(CNCc2cccc(Cn3cncn3)c2)c(C)nn1C | 94.36
87 | CNc1snc(C)c1C(=O)N1CCCC(n2nc(C)cc2C)C1 (configuration not stated) | -4.797
88 | CN(C)c1ncc(-c2ccc(C(N)=O)cc2)c(C2CCNC2)n1.Cl (configuration not stated) | 101.4
89 | CO[C@H]1CCN(S(=O)(=O)c2cccs2)[C@H]1Cc1ccncc1 | -16.22
90 | Cc1nc(CN(C)S(=O)(=O)c2ccccc2C(F)(F)F)no1 | 2.399
91 | COc1ccc(CCC2CCCN(CC(=O)O)C2)cc1 (configuration not stated) | 116.8
92 | CCC(CC)(CNC(=O)OC(C)(C)C)NC(=O)C1CC1 | 0.8539
93 | CC(NC(=O)c1cccs1)C(=O)NS(=O)(=O)c1cccc(C#N)c1 (configuration not stated) | 3.018
94 | Cc1ccc2c(c1)OC(C)CN2C(=O)c1c[nH]c(C)cc1=O (configuration not stated) | 100.7
95 | COCC1CN(C(=O)N2CCCC2)Cc2cnn(CC3CCCC3)c21 (configuration not stated) | 9.026
96 | CC1(C)OCC2(CO1)CN(C(=O)c1cccc3ccccc13)C2 | -8.289
97 | CC(C)[C@@H]1CN(CCCOc2ccc(F)cc2)C[C@H]1NS(C)(=O)=O | 10.36
98 | CCCSc1ccccc1NC(=O)N1CCC(N2CCSCC2)CC1 | -2.644
99 | COC(=O)N1CCC(NC(=O)CC(C)CCc2ccccc2)CC1 (configuration not stated) | 12.69
100 | CCc1nc(CN2CCN(C(=O)CCc3ccccc3)CC2)cs1 | 19.11
101 | COc1ccccc1OCCCc1cc(C#N)ccn1 | -8.074
102 | CN1CCOCC12CCN(Cc1ccoc1)CC2.O=C(O)C(F)(F)F.O=C(O)C(F)(F)F | 109
